According to PubChem BioAssay AID1724 (National Center for Advancing Translational Sciences (NCATS), 2009):
Results filed as inconclusive are left out. A number with no mark means an inactive call. Active and inactive are the calls of the source. Calls follow the shape of the dose curve; as a rule, active = well fitted inhibition curve with a large enough effect; inconclusive = small, poorly fitted or top-dose-only effect, or effect the other way; inactive = no such curve, though single readings can be large or run the other way.

experiment: Confirmation Concentration-Response Assay for Inhibitors of the ERK Signaling Pathway using a Homogeneous Screening Assay; details: HEK293 cells, hormone-stimulated phospho-ERK AlphaScreen; series mostly up to 40.9 µM; activity change, negative = inhibition: at the top concentration
Excerpt: qHTS Assay for Inhibitors of the ERK Signaling Pathway using a Homogeneous Screening Assay
NIH Chemical Genomics Center [NCGC]
NIH Molecular Libraries Screening Centers Network [MLSCN]
Assay Submitter (PI): Dr. Wei Zheng, NCGC/NIH
The Ras/extracellular-signal-regulated kinase (ERK) mitogen activated protein (MAP) kinase signaling pathway (ERK1/2 cascade) plays is a key role in transmitting signals from the cell surface to the nucleus (Nishida and Gotoh 1993; Chang and Karin, 2001). The cascade is initiated by the small G-protein Ras, which recruits Raf […], where activation occurs. Alternatively, this pathway can be activated by elevating intracellular cAMP.
Activation of the ERK pathway is essential in increased cell division and cell survival. Sustained and constitutive activation of the ERK pathway, however, has been linked to uncontrolled cell proliferation, increased cell survival, and tumor progression. Thus, the ERK has been as an attractive target for cancer chemotherapy in the past few years (Sebolt-Leopold and Herrera, 2004). Given its physiological and pathological importance, assessment of ERK phosphorylation has been broadly performed in both basic research and drug discovery. Most assays for the measurement of ERK phosphorylation use the antibody-based detection methods, such as western blot and ELISA. These assays require multiple reagent additions with cell wash steps and are not suitable for high-throughput screening.
The current cell-based ERK phosphorylation assay was performed using AlphaScreen platform. AlphaScreen is a two bead-based proximity-dependent chemical energy transfer luminescent assay platform. The assay reagents (ERK SureFire(TM) kit) were supplied from TGR BioSciences (Australia). In the presence of specific antibodies, phosphorylated ERK will bring "donor" and "acceptor" beads to a proximity range (<200 nm), and subsequently lead a chemical luminescent reaction upon exciting donor beads with 680 nm laser. To exclude the assay-related false positives, we used a biotinylated rabbit IgG to perform counter-screen. The biotinylated antibody mimics the phosphorylated ERK1/2 for bringing streptavidin coated beads and protein-A coated beads to a proximity range for the AlphaScreen detection.
NCGC Assay Protocol Summary:
HEK293 cells stably expressing type-1 vasopressin receptor (V1b) were maintained in DMEM medium (Invitrogen, Carlsbad, CA) at 37C under a humidified atmosphere containing 5% CO2 and 95% air. The medium contained 10% FBS, 2 mM L-glutamine, non-essential amino acid, pyruvate and 50 U/ml penicillin and 50 ug/ml streptomycin (Invitrogen). The aliquots of frozen cells were stored at -135C and used for the compound screening. All compounds were screened as titrations from 0.6 nM to 46 uM final concentration. Vasopressin was used to stimulate the ERK phosphorylation pathway. The ERK phosphorylation in cells was determined using an AlphaScreen assay kit provided by PerkinElmer. Data were normalized to the controls for basal activity (DMSO only) and 100% activation (25 nM vasopressin). AC50 values were determined from concentration-response data modeled with the standard Hill equation.
(1) Seed 4 ul/well of resuspended frozen HEK293 cells containing 2000 cells in white 1536-well plates for overnight with 1% FBS at 37C under a humidified atmosphere containing 5% CO2 and 95% air.
(2) Add 23 nL compounds in DMSO solution. The final titration was 0.6 nM to 46 uM.
(3) Incubate at 37C for 30 min.
(4) Dispense 0.5uL vasopressin (25 nM in final)
(5) Incubate at 37C for 5 min.
(6) Dispense 0.5uL of 1:2 diluted 5x lysis buffer.
(7) Incubate at 37C for 10 min.
(8) Dispense 1.5uL of mixture of activation buffer and reaction buffer with AlphaScreen beads (streptavidin donor beads and protein-A acceptor beads, 10 ng/well for each).
(9) Incubate at room temperature for 5 hr.
(10) Detect the assay plate in an EnVision plate reader (PerkinElmer) using the AlphaScreen detection mode.
[…]

| Compound | activity change, negative = inhibition | Potency |
| --- | --- | --- |
| Cc1cc(-c2ccccc2)n(-c2cc(N/N=C/c3ccccc3O)ncn2)n1 | -78% | – |
| CCOc1ccc(/C(O)=C2/C(=O)C(=O)N(c3ncccn3)C2c2ccccc2)cc1 (stereo not given) | 1.77% | – |
| Cc1sc2ncnc(Sc3nnnn3-c3ccc(Cl)cc3)c2c1C | 24% | – |
| N#CC(=C(/N)Sc1ccccc1N)/C(C#N)=C(/N)Sc1ccccc1N | – | 0.501 µM (active) |
| Cc1ccc(NNc2c(C)nc3ccccc3nc2=O)cc1 | -19.8% | – |
| COc1ccc(CC(=O)Nc2cccc(-c3nnc(-c4cccc(C)c4)o3)c2)cc1OC | – | 4.47 µM (active) |
| O=C(Nc1ccc(-c2cn3ccsc3n2)cc1)c1ccc(F)c(S(=O)(=O)N2CCOCC2)c1 | – | 12.6 µM (active) |
| COc1ccc(C(=O)c2ccc(Cl)c([N+](=O)[O-])c2)cc1 | – | 12.6 µM (active) |
| O=S(=O)(c1ccccc1)N1CCN(c2cc(-c3ccccc3)nc3ncnn23)CC1 | – | 31.6 µM (active) |
| COC(=O)c1cc(-c2ccc(OC)c(OC)c2)on1 | – | 7.08 µM (active) |
| COc1ccc(C(=O)OC(COc2ccccc2)Cn2ccnc2)cc1 (stereo not given) | – | 15.8 µM (active) |
| COc1ccc2[nH]cc(CCNc3ncnc4ccc(-c5ccc(C(=O)N(C)C)cc5)cc34)c2c1 | – | 31.6 µM (active) |
| Cc1cccc(CNc2ncnc3ccc(-c4cccnc4)cc23)c1 | – | 12.6 µM (active) |
| O=C(Nc1nc(-c2ccccc2)cs1)c1ccc(N2CCOCC2)c([N+](=O)[O-])c1 | – | 7.08 µM (active) |
| Cc1nc2ccccc2c2oc(C(=O)N3CCc4ccccc4C3)cc12 | – | 25.1 µM (active) |
| O=C(Nc1ccc(N2CCN(C(=O)c3ccccc3)CC2)cc1)c1cc2ccccc2o1 | – | 12.6 µM (active) |
| CC(/C=C/c1ccccc1)=N\Nc1ccccc1[N+](=O)[O-] | -97.9% | – |
| O=C1c2ccc(O)c(O)c2C(=O)c2c(O)ccc(O)c21 | -86.9% | – |
| CCC(=O)N1CCN(c2ccc(NC(=O)c3cc4ccccc4o3)cc2Cl)CC1 | – | 12.6 µM (active) |
| CCCN1C(=O)/C(=C2/C=Cc3ccccc3N2CC)SC1=S | – | 11.2 µM (active) |

| Compound | activity change, negative = inhibition | Potency |
| --- | --- | --- |
| O=C(Nc1nccs1)c1cc2sccc2n1Cc1ccc(F)cc1 | 25.1% [at 57.5 µM] | – |
| N#CC(C#N)=c1ccc2c(c1)N1C3=C(CCCC3)CC3CCCCC31N=2 (stereo not given) | – | 5.01 µM (active) |
| CCCC(=O)N1CCN(c2ccc(NC(=O)c3cc4ccccc4o3)cc2Cl)CC1 | – | 7.94 µM (active) |
| CCCNc1ncnc2sc(C)c(C)c12 | -12.8% | – |
| COc1ccc(C(=O)Nc2ccc(-c3ccc(C)o3)cc2)cc1S(=O)(=O)N1CCOCC1 | – | 10 µM (active) |
| CCOC(=O)c1ccc(NC(=O)c2cccc(S(=O)(=O)N3CCOCC3)c2)cc1 | – | 25.1 µM (active) |
| COc1cc(C(=O)Nc2nc(-c3cccs3)cs2)cc(OC)c1OC | – | 12.6 µM (active) |
| COc1ccc(CNc2ncnc3ccc(-c4cccc(NS(C)(=O)=O)c4)cc23)c(OC)c1 | – | 15.8 µM (active) |
| CN(C)c1ccc(-c2ccc3ncnc(NCc4ccccc4)c3c2)cc1 | – | 15.8 µM (active) |
| COc1ccc(C(=O)Nc2cccc(C(C)=O)c2)cc1S(=O)(=O)N1CCOCC1 | -20.3% [at 57.5 µM] | – |
| O=C(c1cccs1)c1no[n+]([O-])c1C(=O)c1cccs1 | – | 2 µM (active) |
| Cc1sc2ncnc(Nc3ccccc3)c2c1C | -50.7% | – |
| C=C[C@@]1(C)CC(=O)[C@@]2(O)[C@@]3(C)[C@@H](O)CCC(C)(C)[C@@H]3[C@H](O)[C@H](OC(C)=O)[C@@]2(C)O1 | -68.1% | – |
| Cn1c(=O)cc(Nc2ccccc2)c2c(=O)n(-c3ccccc3)c(=O)n(-c3ccccc3)c21 | – | 8.91 µM (active) |
| COc1cccc(/C=N/Nc2cc(-n3nc(C)cc3-c3ccccc3)ncn2)c1O | -68.1% | – |
| CN(C)c1ccc(Nc2c3c4c(cccc4n(C)c2=O)C(=O)c2ccccc2-3)cc1 | – | 14.1 µM (active) |
| CN(C)c1cc2c(Nc3ccc4c(cnn4Cc4ccccc4)c3)ncnc2cn1 | -44.7% | – |
| CNc1cccc2c1C(=O)c1ccccc1C2=O | – | 14.1 µM (active) |
| C=C[C@@]1(C)CC(=O)[C@@]2(O)[C@@]3(C)[C@@H](O)CCC(C)(C)[C@@H]3[C@H](OC(=O)CCN(C)C)[C@H](OC(C)=O)[C@@]2(C)O1 | – | 0.282 µM (active) |
| CCN(C1CCCCC1)S(=O)(=O)c1ccc(S(=O)(=O)NCc2ccncc2)cc1 | 6.37% [at 57.5 µM] | – |
